# Measurements as given in publication PMC7862700, “An all-to-all approach to the identification of sequence-specific readers for epigenetic DNA modifications on cytosine”.
# What was measured:
# Assay in all cases: DAPPL (digital affinity profiling via proximity ligation, sequencing); 10 mM Tris-HCl pH 7.5, 50 mM NaCl, 1 mM DTT, 4% glycerol, room temperature, 30 min; GST-TFs on glutathione beads, 16-mer random dsDNA library, 0.1% formaldehyde crosslink after washing; high values mean tight binding
# FLI1 = target: T1, FLI1 (Homo sapiens, UniProt Q01543 1-452); conditions: protein: recombinant; tags: N-terminal GST; dsDNA, one strand shown
# T1 sequence: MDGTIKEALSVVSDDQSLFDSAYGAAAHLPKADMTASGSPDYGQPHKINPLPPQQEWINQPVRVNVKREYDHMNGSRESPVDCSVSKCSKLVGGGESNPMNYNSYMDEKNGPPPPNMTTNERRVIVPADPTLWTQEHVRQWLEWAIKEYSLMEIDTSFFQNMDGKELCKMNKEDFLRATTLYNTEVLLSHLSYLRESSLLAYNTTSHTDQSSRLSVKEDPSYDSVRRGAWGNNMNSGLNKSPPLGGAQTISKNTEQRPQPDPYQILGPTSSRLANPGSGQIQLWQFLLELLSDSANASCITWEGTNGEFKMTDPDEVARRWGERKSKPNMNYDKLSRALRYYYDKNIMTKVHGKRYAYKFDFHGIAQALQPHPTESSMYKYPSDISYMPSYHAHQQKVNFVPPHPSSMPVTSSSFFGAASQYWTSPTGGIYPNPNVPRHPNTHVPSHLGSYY
# In short: (§1)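 Binding signal is defined as a hexamer's read frequency for one factor over its frequency for the tag-only sample. To obtain reads, GST-fused human transcription factors were expressed in yeast, captured on glutathione beads, barcoded with DNA and pooled with that sample. Pools met 200 nmole of a 16-mer random double-stranded DNA library in Tris/NaCl/DTT/glycerol buffer for 30 min at room temperature before washing, 0.1% formaldehyde crosslinking, proximity ligation (BsaI/T4 ligase, 1 h, 37 °C), PCR and Illumina NextSeq500 sequencing.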
# ELK1 = target: T2, ELK1 (Homo sapiens, UniProt P19419 1-428); conditions: protein: recombinant; tags: N-terminal GST; dsDNA, one strand shown
# T2 sequence: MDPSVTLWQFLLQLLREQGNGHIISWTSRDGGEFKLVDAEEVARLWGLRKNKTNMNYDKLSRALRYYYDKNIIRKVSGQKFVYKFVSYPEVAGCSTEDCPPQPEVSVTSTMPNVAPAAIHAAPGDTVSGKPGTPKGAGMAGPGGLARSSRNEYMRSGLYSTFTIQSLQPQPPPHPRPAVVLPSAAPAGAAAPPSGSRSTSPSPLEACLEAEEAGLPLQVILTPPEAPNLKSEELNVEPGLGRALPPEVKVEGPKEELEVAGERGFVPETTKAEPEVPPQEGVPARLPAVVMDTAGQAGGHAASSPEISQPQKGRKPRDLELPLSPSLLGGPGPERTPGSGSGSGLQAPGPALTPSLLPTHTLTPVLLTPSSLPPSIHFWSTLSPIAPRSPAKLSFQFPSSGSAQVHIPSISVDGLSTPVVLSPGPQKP
# In short: as §1
# GABPA = target: T3, GABPA (Homo sapiens, UniProt Q06546 1-454); conditions: protein: recombinant; tags: N-terminal GST; dsDNA, one strand shown
# T3 sequence: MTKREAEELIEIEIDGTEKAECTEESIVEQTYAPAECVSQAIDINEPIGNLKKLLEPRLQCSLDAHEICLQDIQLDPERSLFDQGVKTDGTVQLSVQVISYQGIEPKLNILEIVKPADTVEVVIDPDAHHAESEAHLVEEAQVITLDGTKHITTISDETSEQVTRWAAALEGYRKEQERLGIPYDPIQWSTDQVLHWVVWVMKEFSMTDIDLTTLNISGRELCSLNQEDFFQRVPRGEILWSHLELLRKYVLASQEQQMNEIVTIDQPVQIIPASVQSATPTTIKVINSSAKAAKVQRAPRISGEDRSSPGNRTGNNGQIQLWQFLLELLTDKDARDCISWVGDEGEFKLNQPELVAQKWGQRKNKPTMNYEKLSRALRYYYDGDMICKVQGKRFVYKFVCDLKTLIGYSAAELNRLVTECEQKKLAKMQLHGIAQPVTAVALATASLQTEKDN
# In short: as §1
# ERG = target: T4, ERG (Homo sapiens, UniProt P11308 1-479); conditions: protein: recombinant; tags: N-terminal GST; dsDNA, one strand shown
# T4 sequence: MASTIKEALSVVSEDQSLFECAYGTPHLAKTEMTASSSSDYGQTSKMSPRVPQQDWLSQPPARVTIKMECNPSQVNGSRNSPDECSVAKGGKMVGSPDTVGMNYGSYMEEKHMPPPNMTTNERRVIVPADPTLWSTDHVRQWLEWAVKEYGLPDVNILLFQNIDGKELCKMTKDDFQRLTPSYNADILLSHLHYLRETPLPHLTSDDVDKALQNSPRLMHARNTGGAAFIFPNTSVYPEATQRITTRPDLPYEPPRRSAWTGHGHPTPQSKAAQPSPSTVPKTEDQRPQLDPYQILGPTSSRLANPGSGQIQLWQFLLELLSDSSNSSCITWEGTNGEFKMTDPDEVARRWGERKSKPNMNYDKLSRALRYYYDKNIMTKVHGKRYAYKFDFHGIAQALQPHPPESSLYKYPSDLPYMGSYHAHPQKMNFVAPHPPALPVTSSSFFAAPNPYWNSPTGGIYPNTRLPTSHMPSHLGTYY
# In short: as §1
# ELF1 = ELF1 (Homo sapiens, UniProt P32519 1-619); conditions: protein: recombinant; tags: N-terminal GST; dsDNA, one strand shown
# In short: as §1
# EHF = target: T5, EHF (Homo sapiens, UniProt Q9NZC4 1-300); conditions: protein: recombinant; tags: N-terminal GST; dsDNA, one strand shown
# T5 sequence: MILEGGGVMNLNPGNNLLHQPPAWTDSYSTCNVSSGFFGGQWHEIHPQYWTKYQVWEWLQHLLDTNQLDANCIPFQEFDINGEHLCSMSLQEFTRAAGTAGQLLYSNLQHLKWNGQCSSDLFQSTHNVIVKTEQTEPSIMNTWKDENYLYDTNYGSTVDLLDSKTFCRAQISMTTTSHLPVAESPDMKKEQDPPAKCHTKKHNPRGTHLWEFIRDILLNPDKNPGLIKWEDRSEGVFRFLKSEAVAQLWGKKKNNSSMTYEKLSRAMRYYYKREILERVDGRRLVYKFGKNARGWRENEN
# In short: as §1
# SPI1 = SPI1 (Homo sapiens, UniProt P17947 1-270); conditions: protein: recombinant; tags: N-terminal GST; dsDNA, one strand shown
# In short: as §1
# SPIB = SPIB (Homo sapiens, UniProt Q01892 1-262); conditions: protein: recombinant; tags: N-terminal GST; dsDNA, one strand shown
# In short: as §1
# ELK3 = target: T6, ELK3 (Homo sapiens, UniProt P41970 1-407); conditions: protein: recombinant; tags: N-terminal GST; dsDNA, one strand shown
# T6 sequence: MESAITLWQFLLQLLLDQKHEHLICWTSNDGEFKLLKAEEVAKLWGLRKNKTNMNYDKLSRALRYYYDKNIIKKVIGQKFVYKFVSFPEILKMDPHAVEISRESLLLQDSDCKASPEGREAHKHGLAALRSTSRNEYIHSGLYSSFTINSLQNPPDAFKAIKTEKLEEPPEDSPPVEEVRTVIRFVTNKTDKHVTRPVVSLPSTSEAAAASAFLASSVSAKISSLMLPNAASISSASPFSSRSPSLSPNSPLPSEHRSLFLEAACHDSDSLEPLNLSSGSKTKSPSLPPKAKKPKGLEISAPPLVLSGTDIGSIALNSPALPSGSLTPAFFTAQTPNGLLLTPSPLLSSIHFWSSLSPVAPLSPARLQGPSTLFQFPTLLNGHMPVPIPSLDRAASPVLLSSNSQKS
# In short: as §1
# FEV = target: T7, FEV (Homo sapiens, UniProt Q99581 1-238); conditions: protein: recombinant; tags: N-terminal GST; dsDNA, one strand shown
# T7 sequence: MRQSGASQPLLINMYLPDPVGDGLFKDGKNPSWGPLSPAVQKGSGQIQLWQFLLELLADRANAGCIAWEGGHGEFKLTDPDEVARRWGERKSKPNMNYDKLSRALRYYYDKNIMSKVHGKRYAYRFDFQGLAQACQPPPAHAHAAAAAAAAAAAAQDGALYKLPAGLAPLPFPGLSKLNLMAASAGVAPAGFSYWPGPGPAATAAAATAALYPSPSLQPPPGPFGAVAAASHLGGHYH
# In short: as §1
# ETV5 = ETV5 (Homo sapiens, UniProt P41161 1-510); conditions: protein: recombinant; tags: N-terminal GST; dsDNA, one strand shown
# In short: as §1
# HSF1 = HSF1 (Homo sapiens, UniProt Q00613 1-529); conditions: protein: recombinant; tags: N-terminal GST; chain copies: 3; dsDNA, one strand shown
# In short: as §1
# SPIC = target: T8, SPIC (Homo sapiens, UniProt Q8N5J4 1-248); conditions: protein: recombinant; tags: N-terminal GST; dsDNA, one strand shown
# T8 sequence: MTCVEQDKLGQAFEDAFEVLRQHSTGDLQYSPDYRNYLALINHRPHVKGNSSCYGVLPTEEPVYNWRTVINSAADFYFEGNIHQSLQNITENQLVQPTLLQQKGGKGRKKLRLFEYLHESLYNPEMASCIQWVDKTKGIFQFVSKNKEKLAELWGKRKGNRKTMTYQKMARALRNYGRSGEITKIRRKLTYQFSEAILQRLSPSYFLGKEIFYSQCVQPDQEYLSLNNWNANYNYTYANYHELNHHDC
# In short: as §1
# ELF4 = ELF4 (Homo sapiens, UniProt Q99607 1-663); conditions: protein: recombinant; tags: N-terminal GST; dsDNA, one strand shown
# In short: as §1
# ELK4 = target: T9, ELK4 (Homo sapiens, UniProt P28324-2 1-405); conditions: protein: recombinant; tags: N-terminal GST; dsDNA, one strand shown
# T9 sequence: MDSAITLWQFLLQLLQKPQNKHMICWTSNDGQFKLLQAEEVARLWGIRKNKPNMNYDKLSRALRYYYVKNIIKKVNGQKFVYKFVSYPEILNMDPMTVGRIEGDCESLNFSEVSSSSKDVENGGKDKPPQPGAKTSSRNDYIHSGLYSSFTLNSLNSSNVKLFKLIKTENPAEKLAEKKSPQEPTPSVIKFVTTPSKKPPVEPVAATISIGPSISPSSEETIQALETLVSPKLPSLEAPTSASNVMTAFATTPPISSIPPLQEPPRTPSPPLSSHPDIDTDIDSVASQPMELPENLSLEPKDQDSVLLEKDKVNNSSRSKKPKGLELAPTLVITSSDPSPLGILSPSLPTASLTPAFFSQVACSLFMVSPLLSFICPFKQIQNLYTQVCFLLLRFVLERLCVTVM
# In short: as §1
# ETV2 = target: T10, ETV2 (Homo sapiens, UniProt O00321 1-342); conditions: protein: recombinant; tags: N-terminal GST; dsDNA, one strand shown
# T10 sequence: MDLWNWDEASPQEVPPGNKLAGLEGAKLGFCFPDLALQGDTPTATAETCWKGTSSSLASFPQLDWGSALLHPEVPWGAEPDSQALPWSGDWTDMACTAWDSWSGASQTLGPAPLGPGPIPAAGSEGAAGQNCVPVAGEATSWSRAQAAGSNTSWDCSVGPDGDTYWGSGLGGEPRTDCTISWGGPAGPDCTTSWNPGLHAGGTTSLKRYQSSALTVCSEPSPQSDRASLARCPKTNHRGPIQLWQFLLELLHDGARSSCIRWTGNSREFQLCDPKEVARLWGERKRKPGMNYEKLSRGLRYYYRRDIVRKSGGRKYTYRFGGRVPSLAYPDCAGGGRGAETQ
# In short: as §1
# ELF3 = target: T11, ELF3 (Homo sapiens, UniProt P78545 1-371); conditions: protein: recombinant; tags: N-terminal GST; dsDNA, one strand shown
# T11 sequence: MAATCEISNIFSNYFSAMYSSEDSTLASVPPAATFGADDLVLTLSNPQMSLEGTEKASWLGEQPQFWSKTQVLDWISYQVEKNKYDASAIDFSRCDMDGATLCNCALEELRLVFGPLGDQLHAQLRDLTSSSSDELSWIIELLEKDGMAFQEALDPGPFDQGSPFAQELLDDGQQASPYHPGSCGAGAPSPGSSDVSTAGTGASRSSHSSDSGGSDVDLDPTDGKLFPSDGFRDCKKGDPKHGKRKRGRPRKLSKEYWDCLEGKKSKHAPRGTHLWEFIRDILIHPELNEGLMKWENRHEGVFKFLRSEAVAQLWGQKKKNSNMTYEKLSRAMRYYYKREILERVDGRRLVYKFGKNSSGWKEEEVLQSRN
# In short: as §1
# CRX = CRX (Homo sapiens, UniProt O43186 1-299); conditions: protein: recombinant; tags: N-terminal GST; dsDNA, one strand shown
# In short: as §1
# ETV1 = ETV1 (Homo sapiens, UniProt P50549 1-477); conditions: protein: recombinant; tags: N-terminal GST; dsDNA, one strand shown
# In short: as §1
# Sequence of CRX (O43186 whole entry): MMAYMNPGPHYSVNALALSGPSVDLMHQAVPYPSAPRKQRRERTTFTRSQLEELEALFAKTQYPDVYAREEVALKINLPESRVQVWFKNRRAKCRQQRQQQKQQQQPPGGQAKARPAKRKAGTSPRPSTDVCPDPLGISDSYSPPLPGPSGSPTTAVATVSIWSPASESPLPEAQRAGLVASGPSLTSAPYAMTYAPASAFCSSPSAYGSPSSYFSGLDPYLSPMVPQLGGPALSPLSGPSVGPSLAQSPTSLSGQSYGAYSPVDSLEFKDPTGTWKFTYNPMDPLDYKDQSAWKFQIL
# Sequence of ELF4 (Q99607 whole entry): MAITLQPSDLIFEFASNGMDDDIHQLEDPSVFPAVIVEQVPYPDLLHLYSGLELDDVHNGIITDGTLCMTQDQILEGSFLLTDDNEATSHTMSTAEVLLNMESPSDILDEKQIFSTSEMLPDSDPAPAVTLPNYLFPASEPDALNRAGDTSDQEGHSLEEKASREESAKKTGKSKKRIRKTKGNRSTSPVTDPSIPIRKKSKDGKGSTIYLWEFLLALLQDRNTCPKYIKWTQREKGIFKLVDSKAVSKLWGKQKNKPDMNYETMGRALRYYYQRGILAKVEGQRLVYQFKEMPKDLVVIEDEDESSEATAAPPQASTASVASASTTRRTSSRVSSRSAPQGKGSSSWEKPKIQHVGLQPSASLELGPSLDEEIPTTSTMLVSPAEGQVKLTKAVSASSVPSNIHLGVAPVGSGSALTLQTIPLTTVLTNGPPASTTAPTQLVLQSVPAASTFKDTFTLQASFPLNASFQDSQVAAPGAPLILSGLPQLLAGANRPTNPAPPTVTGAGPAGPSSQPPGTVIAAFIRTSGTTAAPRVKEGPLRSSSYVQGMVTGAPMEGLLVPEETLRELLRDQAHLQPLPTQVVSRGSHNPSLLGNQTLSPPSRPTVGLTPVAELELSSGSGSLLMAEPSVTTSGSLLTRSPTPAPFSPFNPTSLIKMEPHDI
# Sequence of SPIB (Q01892 whole entry): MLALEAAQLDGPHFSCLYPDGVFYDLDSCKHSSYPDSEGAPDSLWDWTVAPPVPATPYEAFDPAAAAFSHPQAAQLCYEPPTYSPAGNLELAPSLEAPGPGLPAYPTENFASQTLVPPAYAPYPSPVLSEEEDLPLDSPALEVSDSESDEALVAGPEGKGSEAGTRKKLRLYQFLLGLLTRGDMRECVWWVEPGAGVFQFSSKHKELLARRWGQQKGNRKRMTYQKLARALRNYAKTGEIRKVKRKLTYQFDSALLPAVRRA
# Sequence of HSF1 (Q00613 whole entry): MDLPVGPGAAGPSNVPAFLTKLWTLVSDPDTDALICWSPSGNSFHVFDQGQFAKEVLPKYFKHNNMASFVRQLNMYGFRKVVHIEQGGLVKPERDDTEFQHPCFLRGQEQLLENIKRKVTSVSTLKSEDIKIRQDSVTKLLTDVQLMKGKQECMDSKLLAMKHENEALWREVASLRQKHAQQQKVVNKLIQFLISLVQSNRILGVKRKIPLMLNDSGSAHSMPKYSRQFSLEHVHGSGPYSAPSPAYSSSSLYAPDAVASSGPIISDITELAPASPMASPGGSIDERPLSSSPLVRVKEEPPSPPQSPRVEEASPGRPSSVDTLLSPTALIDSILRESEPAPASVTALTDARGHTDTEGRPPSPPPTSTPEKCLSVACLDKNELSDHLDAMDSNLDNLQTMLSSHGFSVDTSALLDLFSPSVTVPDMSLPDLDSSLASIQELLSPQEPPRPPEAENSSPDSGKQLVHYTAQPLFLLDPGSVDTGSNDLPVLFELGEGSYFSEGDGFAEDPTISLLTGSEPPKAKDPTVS
# Sequence of ETV1 (P50549 whole entry): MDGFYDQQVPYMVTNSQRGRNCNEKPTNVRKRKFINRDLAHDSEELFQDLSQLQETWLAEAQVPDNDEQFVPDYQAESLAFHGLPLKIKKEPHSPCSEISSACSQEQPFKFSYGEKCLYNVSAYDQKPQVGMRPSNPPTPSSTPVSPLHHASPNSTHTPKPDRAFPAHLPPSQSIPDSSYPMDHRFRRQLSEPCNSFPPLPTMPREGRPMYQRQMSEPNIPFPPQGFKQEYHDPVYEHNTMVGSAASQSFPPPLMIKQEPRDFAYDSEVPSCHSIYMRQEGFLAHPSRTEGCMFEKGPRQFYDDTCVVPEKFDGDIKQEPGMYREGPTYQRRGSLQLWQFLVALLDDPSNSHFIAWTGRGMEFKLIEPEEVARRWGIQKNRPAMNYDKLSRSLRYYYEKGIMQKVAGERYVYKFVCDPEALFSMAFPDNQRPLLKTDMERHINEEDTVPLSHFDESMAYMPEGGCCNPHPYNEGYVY
# Sequence of ELF1 (P32519 whole entry): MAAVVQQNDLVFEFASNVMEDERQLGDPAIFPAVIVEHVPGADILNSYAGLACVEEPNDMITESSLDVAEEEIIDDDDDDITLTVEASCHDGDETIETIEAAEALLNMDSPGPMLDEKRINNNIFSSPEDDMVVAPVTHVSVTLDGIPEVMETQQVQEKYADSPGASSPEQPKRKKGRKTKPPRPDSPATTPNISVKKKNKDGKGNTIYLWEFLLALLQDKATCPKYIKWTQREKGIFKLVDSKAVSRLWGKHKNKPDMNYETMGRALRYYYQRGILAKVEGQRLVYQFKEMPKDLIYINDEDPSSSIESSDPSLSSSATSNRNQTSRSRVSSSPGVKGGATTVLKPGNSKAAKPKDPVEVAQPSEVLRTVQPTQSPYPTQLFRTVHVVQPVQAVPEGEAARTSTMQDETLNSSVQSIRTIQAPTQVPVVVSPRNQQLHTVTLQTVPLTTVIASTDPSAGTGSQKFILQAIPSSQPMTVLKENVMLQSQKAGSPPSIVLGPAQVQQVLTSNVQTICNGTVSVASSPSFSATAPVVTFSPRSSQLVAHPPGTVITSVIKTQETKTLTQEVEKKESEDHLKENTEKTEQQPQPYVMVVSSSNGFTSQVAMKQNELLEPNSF
# Sequence of ETV5 (P41161 whole entry): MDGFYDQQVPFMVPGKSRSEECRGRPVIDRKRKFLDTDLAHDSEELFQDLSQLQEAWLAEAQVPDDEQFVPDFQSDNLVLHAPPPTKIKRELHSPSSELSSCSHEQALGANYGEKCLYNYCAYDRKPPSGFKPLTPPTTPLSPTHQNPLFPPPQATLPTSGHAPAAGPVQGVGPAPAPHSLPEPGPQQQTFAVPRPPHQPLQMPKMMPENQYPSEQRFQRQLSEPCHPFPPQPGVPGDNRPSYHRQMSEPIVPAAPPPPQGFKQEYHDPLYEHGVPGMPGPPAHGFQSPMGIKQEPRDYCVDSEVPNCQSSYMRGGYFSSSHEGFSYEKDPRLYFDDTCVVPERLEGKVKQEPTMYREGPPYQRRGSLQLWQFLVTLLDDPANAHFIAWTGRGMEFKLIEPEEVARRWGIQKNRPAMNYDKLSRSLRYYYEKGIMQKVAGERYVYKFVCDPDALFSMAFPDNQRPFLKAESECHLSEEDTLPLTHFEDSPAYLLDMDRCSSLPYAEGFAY
sequence,measurement,setting,value
AATGTT,binding signal,FLI1,"1.55 fold enrichment (6-mer frequency, TF over GST control)"
same,binding signal,ELK1,"1.47 fold enrichment (6-mer frequency, TF over GST control)"
same,binding signal,GABPA,"1.49 fold enrichment (6-mer frequency, TF over GST control)"
same,binding signal,ERG,"1.48 fold enrichment (6-mer frequency, TF over GST control)"
same,binding signal,ELF1,"1.57 fold enrichment (6-mer frequency, TF over GST control)"
same,binding signal,EHF,"1.56 fold enrichment (6-mer frequency, TF over GST control)"
same,binding signal,SPI1,"1.47 fold enrichment (6-mer frequency, TF over GST control)"
same,binding signal,SPIB,"1.58 fold enrichment (6-mer frequency, TF over GST control)"
same,binding signal,ELK3,"1.47 fold enrichment (6-mer frequency, TF over GST control)"
same,binding signal,FEV,"1.47 fold enrichment (6-mer frequency, TF over GST control)"
same,binding signal,ETV5,"1.61 fold enrichment (6-mer frequency, TF over GST control)"
same,binding signal,HSF1,"2.33 fold enrichment (6-mer frequency, TF over GST control)"
same,binding signal,SPIC,"1.68 fold enrichment (6-mer frequency, TF over GST control)"
same,binding signal,ELF4,"1.57 fold enrichment (6-mer frequency, TF over GST control)"
same,binding signal,ELK4,"1.46 fold enrichment (6-mer frequency, TF over GST control)"
same,binding signal,ETV2,"1.43 fold enrichment (6-mer frequency, TF over GST control)"
same,binding signal,ELF3,"1.51 fold enrichment (6-mer frequency, TF over GST control)"
same,binding signal,CRX,"1.59 fold enrichment (6-mer frequency, TF over GST control)"
same,binding signal,ETV1,"1.66 fold enrichment (6-mer frequency, TF over GST control)"
